Here are results for 22 compounds from PubChem BioAssay (Tox21).

Assay [1] is described as follows: A CellTox Green Cytotoxicity Assay to monitor cytotoxicity in HEK293 cells - 40 hour (AID 1224871). Further: nearly all actives have a fitted effect of over 45% in size. The method, boiled down:
(§1)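 Seeding of HEK293 cells together with cytotoxicity dye preceded a 5 h incubation at 37 C/5% CO2. Test compounds in DMSO were then added and fluorescence monitored across 40 h.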

A short description of assay [2]: qHTS RealTime-Glo MT Cell Viability Assay in HEK293 cells - 16 hour (AID 1224872). Further: top concentration of the series differs between compounds; nearly all actives have a fitted effect of over 50% in size. The essentials:
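HEK293 cells were seeded at 600 cells/well together with NanoLuc luciferase and cell-permeant prosubstrate, preincubated 5 h at 37 C/5% CO2, then given compound in DMSO by pintool. Luminescence from viable-cell prosubstrate reduction was read repeatedly over 40 h.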
A general note: Quantitative high-throughput screening tests each substance at several concentrations.

The nature of assay [3]: qHTS RealTime-Glo MT Cell Viability Assay in HepG2 cells - 8 hour (AID 1224873). Further: nearly all actives have a fitted effect of over 55% in size. The method, boiled down: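 HepG2 cells (600/well) mixed with RealTime-Glo MT reagent, settled 5 h at 37 C/5% CO2 before compound addition. Nonlytic NanoLuc luminescence from viable-cell prosubstrate reduction read repeatedly during 40 h treatment at 37 C.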
Assay [4] in a line: qHTS RealTime-Glo MT Cell Viability Assay in HEK293 cells - 40 hour (AID 1224874). Further: nearly all actives have a fitted effect of over 50% in size. Conditions: RealTime-Glo luminescence; max response: active compounds read low. The method, boiled down:
(§2)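 Tox21 screen in HEK293 using RealTime-Glo MT chemistry, with cells and reagent co-dispensed. Luminescence proportional to viable cell number was captured at intervals during 40 h compound exposure at 37 C.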

The nature of assay [5]: A CellTox Green Cytotoxicity Assay to monitor cytotoxicity in HEK293 cells - 24 hour (AID 1224875). Further: series mostly up to about 77 µM; nearly all actives have a fitted effect of over 45% in size. The method, boiled down:
as §1

Assay [6] can be described thus: A CellTox Green Cytotoxicity Assay to monitor cytotoxicity in HepG2 cells - 16 hour (AID 1224876). Further: nearly all actives have a fitted effect of over 45% in size. The essentials:
(§3)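 Nonlytic assay: viable cells exclude the dye, so fluorescence scales with cell death. HepG2 at 600 cells/well, compounds added after 5 h, signal read across 40 h.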

Assay [7] can be described thus: qHTS RealTime-Glo MT Cell Viability Assay in HepG2 cells - 32 hour (AID 1224877). Further: nearly all actives have a fitted effect of over 55% in size. The essentials: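 HepG2 cells were seeded at 600 cells/well together with NanoLuc luciferase and a cell-permeant prosubstrate, preincubated 5 h at 37 C/5% CO2, then pin-dosed with compounds in DMSO. Nonlytic luminescence from viable cells was read at each time point.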
Assay [8] in a line: A CellTox Green Cytotoxicity Assay to monitor cytotoxicity in HepG2 cells - 24 hour (AID 1224878). Further: nearly all actives have a fitted effect of over 45% in size. The method, boiled down: as §3
A short description of assay [9]: A CellTox Green Cytotoxicity Assay to monitor cytotoxicity in HepG2 cells - 40 hour (AID 1224879). Further: nearly all actives have a fitted effect of over 40% in size. The method, boiled down: as §3
Assay [10] is described as follows: qHTS RealTime-Glo MT Cell Viability Assay in HEK293 cells - 0 hour (AID 1224880). Further: nearly all actives have a fitted effect of over 45% in size. Further: potency means the concentration at half of the fitted maximal effect. The method, boiled down:
as §2

Records with an inconclusive call do not appear. Values without a mark were called inactive. Activity calls are given as the source filed them. The call rests on the fitted dose curve; in most records, active means well fitted curve in the direction sought with a large enough effect in the repeat runs; inconclusive means weak or mixed curves; inactive means no such curve, though single readings can be large; an effect the other way counts as inactive or inconclusive.
On the % scale 0 is the no-effect control and ±100 the full control effect.

For `CCCCCCCC#N`, the Potency result in assay [1], in assay [2], in [3], in assay [5], in assay [6] and in assay [7] was “inactive” in each case. Also, the Potency result in assay [8], in [9] and in assay [10] was “inactive” throughout. The max response in assay [4] is -4.16%.

Take `CN1CCN(C(c2ccccc2)c2ccccc2)CC1`: the Potency entry in assay [1], in assay [2], in assay [3], in [5], in assay [6] and in assay [7] was “inactive” in each case. The Potency entry in assay [8], in assay [9] and in assay [10] was “inactive” in each case. Also, the max response in assay [4] was -1.32%.

For `CCCCCCCC/C=C\CCCCCCCC(=O)OCC`, the Potency result in assay [1], in assay [2], in [3], in [5], in [6] and in [7] was “inactive” in each case. The Potency entry in assay [8], in assay [9] and in assay [10] was “inactive” in each case. Also, the max response in [4] was 4.58%.

Consider `CC(=O)NO`, for which the Potency entry in assay [1], in assay [2], in assay [3], in assay [5], in assay [6] and in [7] was “inactive” in each case. Also, the Potency entry in assay [8], in assay [9] and in [10] was “inactive” in each case. Also, the max response in assay [4] is 2.23%.

For the compound `NCCCN1CCOCC1`, the Potency entry in assay [1], in [2], in assay [3], in [5], in assay [6] and in assay [7] was “inactive” each time. Further, the Potency entry in [8], in assay [9] and in assay [10] was “inactive” each time. Moreover, the max response in [4] was -9.34%.

Consider `O=C1CCC(=O)O1`, for which the Potency entry in assay [1], in [2], in assay [3], in assay [5], in assay [6] and in assay [7] was “inactive” each time. Besides, the Potency entry in assay [8], in [9] and in assay [10] was “inactive” in each case. The max response in assay [4] is 3.63%.

In the case of `CCCCC(=O)OCC(=O)[C@H]1[C@H](C)C[C@H]2[C@@H]3C[C@H](F)C4=CC(=O)C=C[C@]4(C)[C@@]3(F)[C@@H](O)C[C@@]21C`, the Potency result in [1], in assay [2], in assay [3], in assay [5], in assay [6] and in assay [7] was “inactive” throughout. Besides, the Potency result in [8] and in assay [9] was “inactive” in each case. In assay [4], the max response was -15.1%. Moreover, the Potency in [10] was 4.77 µM (active).

For `O=[N+]([O-])c1ccc(NCCO)c(OCCO)c1`, the Potency entry in assay [1], in assay [2], in assay [3], in assay [5], in assay [6] and in assay [7] was “inactive” in each case. Further, the Potency entry in assay [8], in assay [9] and in assay [10] was “inactive” each time. The max response in assay [4] is -13.3%.

As for `NCC(=O)CCC(=O)O`, the Potency result in assay [1], in [2], in assay [3], in assay [5], in assay [6] and in assay [7] was “inactive” in each case. In addition, the Potency result in assay [8], in [9] and in [10] was “inactive” throughout. Besides, in assay [4], the max response is 7.89%.

As to `COS(=O)(=O)C(F)(F)F`, the Potency result in [1], in assay [2], in [3], in assay [5], in [6] and in [7] was “inactive” throughout. In addition, the Potency result in [8], in assay [9] and in [10] was “inactive” in each case. Besides, in [4], the max response was 11.7%.

Consider `CCCCCCCN`, for which the Potency entry in assay [1], in assay [2], in assay [3], in assay [5], in assay [6] and in [7] was “inactive” in each case. Further, the Potency entry in assay [8], in assay [9] and in assay [10] was “inactive” throughout. In assay [4], the max response is -2.68%.

As for `CC1OC(=O)C(C)OC1=O` (stereo unspecified), the Potency entry in [1], in assay [2], in [3], in assay [5], in assay [6] and in assay [7] was “inactive” each time. For the same compound, the Potency entry in [8], in assay [9] and in [10] was “inactive” each time. The max response in assay [4] was -4.59%.

For `O=S(c1cc(Cl)cc(Cl)c1O)c1cc(Cl)cc(Cl)c1O`, the Potency entry in [1], in assay [2], in assay [3], in assay [5], in [6] and in assay [7] was “inactive” in each case. The Potency entry in [8], in [9] and in assay [10] was “inactive” in each case. The max response in assay [4] was -7.88%.

For the compound `CCc1cc(C2=C(C(=O)O)N(c3ccccc3C(F)(F)F)S(=O)(=O)c3ccccc32)cc2c1OCO2`, the Potency result in [1], in assay [2], in assay [3], in assay [5], in assay [6] and in [8] was “inactive” throughout. Also, the Potency entry in assay [9] was “inactive”. The max response in assay [4] is -24.9%. Also, the Potency in assay [10] is 43.1 µM (active).

Take `Cc1ccc(C(C)OC(=O)C2(C)CCC(C(=O)O)C2(C)C)cc1` (stereo unspecified): the Potency result in assay [1], in assay [2], in assay [3], in assay [5], in [6] and in assay [8] was “inactive” each time. Also, the Potency entry in [9] and in assay [10] was “inactive” in each case. Further, in [4], the max response was 8.96%.

`CCOC(=O)C(O)c1ccccc1` (stereo unspecified): the Potency result in assay [1], in assay [2], in [3], in assay [5], in [6] and in assay [7] was “inactive” in each case. The Potency entry in [9] and in assay [10] was “inactive” in each case. In addition, the max response in assay [4] is 4.49%.

Consider `CC(C)OC(=O)C(C)N(C(=O)c1ccccc1)c1ccc(F)c(Cl)c1` (stereo unspecified), for which the Potency entry in assay [1], in assay [2], in assay [3], in assay [5], in assay [6] and in assay [8] was “inactive” each time. For the same compound, the Potency result in assay [9] and in assay [10] was “inactive” each time. Also, the max response in assay [4] was -29.8%.

Turning to `C[C@@H]1C[C@H]2O[C@@]3(O[C@@H]2C(C)(C)O)[C@H](O)[C@@]2(C)[C@@H]4CC[C@H]5C(C)(C)[C@@H](O[C@@H]6OC[C@@H](O)[C@H](O)[C@H]6O)CC[C@@]56C[C@@]46CC[C@]2(C)[C@@H]13`, the Potency entry in assay [1], in assay [2], in [3], in assay [5], in assay [6] and in assay [8] was “inactive” throughout. The Potency result in assay [9] is “inactive”. Moreover, the max response in assay [4] is -15.4%.

For `C#CCN(C)CCCOc1ccc(Cl)cc1Cl`, the Potency result in [1], in assay [2], in assay [3], in assay [5], in assay [6] and in [7] was “inactive” throughout. For the same compound, in assay [10], the Potency result was “inactive”. For the same compound, in assay [4], the max response is -21.6%.

As for `O=CC1CC=CCC1` (stereo unspecified), the Potency entry in assay [1], in [2], in assay [3], in [5], in assay [6] and in [7] was “inactive” throughout. Further, the Potency result in assay [8], in [9] and in assay [10] was “inactive” throughout. Besides, the max response in assay [4] was 10.8%.

Consider `CC(=O)c1cccc([N+](=O)[O-])c1`, for which the Potency entry in assay [1], in assay [2], in assay [3], in [5], in assay [6] and in assay [7] was “inactive” in each case. The Potency entry in assay [8], in [9] and in [10] was “inactive” throughout. Moreover, in assay [4], the max response is 3.17%.

`CC[N+](C)(CC)CCOC(=O)C(O)(c1ccccc1)C1CCCCC1` (stereo unspecified): the Potency entry in assay [1], in [2], in assay [3], in [5], in [6] and in [7] was “inactive” in each case. For the same compound, the Potency result in assay [9] and in assay [10] was “inactive” in each case. Besides, the max response in assay [4] is 6.78%.
